IDE exosite inh: exo-site inhibitors of human IDE, primary screen, biochemical, fluorescence anisotropy, probe displacement. Insulin-degrading enzyme (Homo sapiens), P14735. purified IDE, FL-6b probe fluorescence polarization; active compounds read low. z-score at 20 µM. 17,000 compounds, 6.3% hits;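 active means z-score of -3 or lower, meaning strong loss of probe binding signal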;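 further: His-tagged human IDE residues 42-1019 made in E. coli with 30 nM FL-6b probe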
Target sequence (P14735 42-1019 limits assumed): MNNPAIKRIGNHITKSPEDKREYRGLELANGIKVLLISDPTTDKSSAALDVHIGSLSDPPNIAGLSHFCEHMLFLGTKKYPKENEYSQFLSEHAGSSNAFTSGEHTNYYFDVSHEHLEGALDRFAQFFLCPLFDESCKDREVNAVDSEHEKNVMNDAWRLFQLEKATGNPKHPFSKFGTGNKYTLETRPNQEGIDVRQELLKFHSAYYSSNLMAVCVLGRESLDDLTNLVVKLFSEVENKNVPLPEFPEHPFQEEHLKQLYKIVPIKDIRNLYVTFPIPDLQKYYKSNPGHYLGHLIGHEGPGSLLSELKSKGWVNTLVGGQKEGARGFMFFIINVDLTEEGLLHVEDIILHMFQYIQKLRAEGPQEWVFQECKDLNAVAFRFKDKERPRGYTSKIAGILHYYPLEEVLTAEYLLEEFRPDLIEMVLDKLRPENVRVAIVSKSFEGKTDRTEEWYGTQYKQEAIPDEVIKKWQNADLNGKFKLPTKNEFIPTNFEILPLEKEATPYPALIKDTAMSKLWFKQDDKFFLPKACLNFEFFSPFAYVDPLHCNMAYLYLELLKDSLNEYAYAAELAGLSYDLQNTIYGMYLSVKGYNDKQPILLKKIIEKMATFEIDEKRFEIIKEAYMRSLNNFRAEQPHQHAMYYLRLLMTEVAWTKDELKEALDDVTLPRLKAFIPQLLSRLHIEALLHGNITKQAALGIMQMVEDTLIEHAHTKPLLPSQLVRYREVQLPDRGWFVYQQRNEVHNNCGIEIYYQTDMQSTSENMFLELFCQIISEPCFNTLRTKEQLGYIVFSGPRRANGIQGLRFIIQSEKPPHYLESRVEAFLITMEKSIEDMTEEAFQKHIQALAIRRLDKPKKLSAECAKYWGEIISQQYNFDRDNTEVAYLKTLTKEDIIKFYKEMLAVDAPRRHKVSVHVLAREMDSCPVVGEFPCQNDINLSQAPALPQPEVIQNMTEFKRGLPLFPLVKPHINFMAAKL
Large screens that a line does not name were inactive; ! = a repeat was not active. Only a selection was taken, and hits are over-represented in it overall.

O=C(Cc1ccccn1)N1CC(=O)N2[C@H](C1)[C@H](c1ccc(C#CC3CC3)cc1)[C@@H]2CO	none
O=C(c1cnccn1)N1CC(=O)N2[C@H](CO)[C@@H](c3ccc(-c4ccccc4)cc3)[C@H]2C1	none
O=C(C[C@@H]1CC[C@H](NC(=O)C2CC2)[C@H](CO)O1)Nc1ccccc1	none
COc1ccc(-c2ccc([C@@H]3[C@H]4CN(C(=O)c5ccc(F)cc5)CCCCN4[C@H]3CO)cc2)cc1	none
COc1ccc2c3c(n(C)c2c1)[C@H](CO)N(C(C)=O)CC31CN(S(=O)(=O)c2ccccc2)C1	none
CS(=O)(=O)N1[C@H](CO)[C@@H](c2ccc(-c3ccccc3F)cc2)[C@@H]1C#N	IDE exosite inh -3.12
O=C(C1CCCCC1)N1CC(=O)N2[C@H](CO)[C@@H](c3ccc(-c4cccnc4)cc3)[C@H]2C1	none
N#C[C@@H]1[C@H](c2ccccc2C2=CCCC2)[C@@H](CO)N1C(=O)CN1CCOCC1	none
O=C(c1cccnc1)N1CC(=O)N2[C@H](C1)[C@@H](c1ccc(-c3cccnc3)cc1)[C@@H]2CO	none
O=C(c1cccc(F)c1)N1CC(=O)N2[C@H](C1)[C@@H](c1ccc(-c3ccccc3)cc1)[C@@H]2CO	IDE exosite inh -3.4
COc1ccccc1-c1ccc([C@@H]2[C@@H](CO)N(C(=O)C3CCC3)[C@H]2C#N)cc1	IDE exosite inh -6.54
CN1c2ccc(C#Cc3cccnc3)cc2[C@@H]2[C@@H](CCN2C(=O)c2cccc(F)c2)[C@H]1CO	none
CCC(=O)N1CC(=O)N2[C@H](C1)[C@@H](c1ccc(-c3ccccc3F)cc1)[C@@H]2CO	IDE exosite inh -8
O=C1CN(S(=O)(=O)c2ccccc2)C[C@H]2[C@@H](c3ccc(C#Cc4ccccc4)cc3)[C@H](CO)N12	none
COc1ccc(NC(=O)N(C)C[C@H]2OCc3ccccc3-c3ccccc3C(=O)N([C@@H](C)CO)C[C@@H]2C)c(OC)c1	none
C/C=C/c1ccc(C2[C@@H]3CN(S(=O)(=O)c4ccccc4)C[C@H]2N3)cc1 (some centres undefined)	none
COc1ccc(S(=O)(=O)N2C[C@H](O)COC[C@H]3O[C@H](CC(=O)N[C@@H]4CCN(Cc5ccccc5)C4)CC[C@@H]32)cc1	none
COc1cccc(-c2ccc([C@H]3[C@@H](CO)N4C(=O)CN(C(=O)CN5CCOCC5)C[C@@H]34)cc2)c1	IDE exosite inh -3.5
CCC(=O)N1CCCCN2[C@H](C1)[C@H](c1ccc(C#CCOC)cc1)[C@@H]2CO	none
CN(C)C(=O)c1ccc(-c2ccc(C3[C@@H]4CN(Cc5nccs5)C[C@H]3N4)cc2)cc1 (some centres undefined)	none
Cc1noc(C)c1NC(=O)N(C)C[C@@H]1OCCCC[C@H](C)Oc2ccc(NC(=O)Nc3ccc(C(F)(F)F)cc3)cc2C(=O)N([C@@H](C)CO)C[C@@H]1C	none
COCC(=O)N1CCCCN2[C@H](C1)[C@H](c1ccc(-c3ccc(OC)cc3)cc1)[C@@H]2CO	none
C/C=C/c1ccc([C@H]2[C@@H](CO)N(CC3CC3)[C@@H]2CN(C(C)=O)C(C)C)cc1	none
COc1cccc(-c2ccc([C@@H]3[C@H](CO)N4C(=O)CN(C(=O)CN5CCOCC5)C[C@@H]34)cc2)c1	IDE exosite inh -6.3
COc1ccc(-c2ccc([C@@H]3[C@H]4CNCC(=O)N4[C@H]3CO)cc2)cc1	none
N#C[C@@H]1[C@H](c2ccc(C#CC3(O)CCCC3)cc2)[C@@H](CO)N1C(=O)C1CC1	none
CC(=O)N1CCCCN2[C@@H](CO)[C@@H](c3ccc(-c4ccccc4)cc3)[C@@H]2C1	none
COc1ccc2c3c([nH]c2c1)[C@@H](CO)N(C(=O)CN(C)C)CC31CCN(Cc2cncnc2)CC1	none
Cc1cccc(-c2ccc([C@H]3[C@H](CO)N4C(=O)CN(C(=O)c5ccccc5)C[C@@H]34)cc2)c1	IDE exosite inh -7.4
COc1cccc(NC(=O)N2CC(=O)N3[C@H](CO)[C@H](c4ccc(Br)cc4)[C@@H]3C2)c1	none
O=C(c1cccc(F)c1)N1CC(=O)N2[C@H](CO)[C@@H](c3ccc(-c4ccccc4)cc3)[C@H]2C1	none
O=C(NC1CCCCC1)N1CC(=O)N2[C@@H](CO)[C@H](c3ccc(-c4ccncc4)cc3)[C@@H]2C1	none
Cc1ccc(-c2ccc([C@@H]3[C@H](CO)N4C(=O)CN(C(=O)c5ccccc5)C[C@@H]34)cc2)cc1	none
O=C(NC1CCCC1)N1CC(=O)N2[C@H](CO)[C@H](c3ccc(-c4cccnc4)cc3)[C@H]2C1	none
CN(C)C(=O)c1ccc(-c2ccc(C3[C@H]4CNC[C@@H]3N4CC3CCCCC3)cc2)cc1 (some centres undefined)	none
CNC(=O)C[C@@H]1CC[C@@H]2[C@H](COC[C@H](O)CN2Cc2ccccc2F)O1	none
O=C(CN1CCOCC1)N1CCCCN2[C@H](CO)[C@@H](c3ccc(-c4ccccc4)cc3)[C@H]2C1	none
C[C@@H]1CCCCO[C@H](CN(C)S(C)(=O)=O)[C@@H](C)CN([C@@H](C)CO)C(=O)c2cc(NC(=O)NC3CCCCC3)ccc2O1	none
CO[C@@H]1CN(C)C(=O)c2cc(NS(=O)(=O)c3ccc(Cl)cc3)ccc2OC[C@@H](C)N(C(=O)NC(C)C)C[C@@H]1C	none
N#C[C@@H]1[C@H](c2ccc(-c3ccccc3F)cc2)[C@@H](CO)N1C(=O)C1CCC1	none
C/C=C/c1ccc([C@H]2[C@@H](CO)N(C(=O)C3CC3)[C@@H]2CN(CC)C(C)=O)cc1	none
COc1cccc(NC(=O)N2CC(=O)N3[C@H](C2)[C@@H](c2ccc(Br)cc2)[C@@H]3CO)c1	IDE exosite inh -3.2
COc1cccc(C#Cc2ccc([C@@H]3[C@@H](C#N)N(C(=O)C4CC4)[C@H]3CO)cc2)c1	none
O=C(C1CCOCC1)N1CC(=O)N2[C@H](CO)[C@@H](c3ccc(Br)cc3)[C@@H]2C1	none
O=C(Cc1cccnc1)N1CC2(C1)[C@@H](c1ccccc1)[C@H](CO)N2C(=O)C1CCOCC1	none
C/C=C/c1ccc([C@@H]2[C@@H](CO)N(C(C)=O)[C@H]2CN(CC)C(=O)CC)cc1	none
O=C(c1ccncc1)N1CC(=O)N2[C@@H](CO)[C@H](c3ccc(-c4cccnc4)cc3)[C@@H]2C1	none
N#C[C@H]1[C@@H](c2ccc(/C=C/c3ccccc3)cc2)[C@@H](CO)N1C(=O)C1CCOCC1	none
Cc1noc(C)c1NC(=O)N1C[C@H](O)COC[C@H]2O[C@H](CC(=O)N[C@@H]3CCN(Cc4ccccc4)C3)CC[C@@H]21	none
N#C[C@H]1[C@@H](c2ccccc2-c2ccccc2)[C@H](CO)N1C(=O)Cc1cccnc1	none
CCS(=O)(=O)N1CCCCN2[C@H](CO)[C@H](c3ccc(C#Cc4ccccc4OC)cc3)[C@@H]2C1	IDE exosite inh -8.2
CN(C)CC(=O)N1C[C@H]2[C@@H](c3ccccc31)[C@@H](CO)N2C(=O)c1ccccn1	none
COc1ccc2c3c([nH]c2c1)[C@@H](CO)N(Cc1ccc(Cl)cc1)CC31CN(S(C)(=O)=O)C1	none
O=C(c1cccnc1)N1CC(=O)N2[C@@H](CO)[C@H](c3ccc(-c4cccnc4)cc3)[C@@H]2C1	none
Cc1ccc(-c2ccc([C@H]3[C@H](CO)N4C(=O)CN(C(=O)c5cccnc5)C[C@@H]34)cc2)cc1	IDE exosite inh -3.2
COc1cccc(C#Cc2ccc([C@H]3[C@H](C#N)N(C(=O)C4CC4)[C@H]3CO)cc2)c1	none
COCCNC(=O)C[C@@H]1C[C@@H]2c3cc(NC(=O)CN(C)C)ccc3O[C@@H]2[C@@H](CO)O1	none
CCCNC(=O)N1[C@H](C#N)[C@H](c2ccccc2-c2ccc(F)cc2)[C@@H]1CO	none
CN1C(=O)c2cc(NC(=O)C3CCOCC3)ccc2OC[C@H]2O[C@H](CC(=O)NCc3ccccc3F)CC[C@H]21	none

High-throughput results: PubChem, Broad Institute
